Bioassay records (PubChem BioAssay)
In the library only some 6.9% were active in any assay of this set; here they are far more common.
Beta cell apopt: inhibitors of cytokine-induced beta cell apoptosis, primary screen, luminescence. INS-1E cytokine-induced death, ATP luminescence, 48 h; percent of positive-control rescue, neutral wells zero. protection from apoptosis, % (concentration not given with the values). 300,000 compounds, 0.8% hits;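 active means Every replicate reaches about 75%, or at least half do and their mean reaches it too, limit read from the data; inconclusive means At least half of replicates reach the limit but their mean does not; inactive means Under half of replicates reach the limit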;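 further: 0% = cytokine-treated negative control wells and 100% = positive control rescue; higher means more ATP so stronger rescue from cytokine killing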
SKKanGAS inh: S. pyogenes SKKanGAS growth inhibitors in kanamycin, primary screen, streptokinase expression inhibitor project, SKKanGAS strain, BacTiter-Glo luminescence; inhibition, % at 7.5 µM; 300,000 compounds, 1.3% hits; 6 h; AID 1662, 2009;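 active means mean replicate score, as percent of positive control median, at least 50; inconclusive means mean below 50 but one replicate at or above 50; inactive means mean and every replicate below 50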;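 further: strain carries kanamycin resistance gene driven by streptokinase promoter and grows in 40 µg/ml kanamycin; loss of luminescence reflects streptokinase promoter inhibition or plain growth inhibition; 0% = median of DMSO wells and 100% = positive control at its reference dose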
CSC inhib: cancer stem cell viability inhibitors, primary screen, luminescence; 300,000 compounds, 1.1% hits; cancer stem cell-like cells viability; inhibition, % at 7.5 µM; in the data active means inhibition above about 75%; inconclusive means no clear call, values can overlap the other calls; tested in HMLE shEcad cells
Mdm2 MdmX PPI: inhibitors of human Mdm2-MdmX association, primary screen, cell-based, luminescence, split luciferase, SaOS-2, uHTS. SaOS-2 split-luciferase Mdm2/MdmX complementation. inhibition, % at 8 µM. 330,000 compounds, 3% hits. AID 485346, 2010;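 active means inhibition of at least 50% at 8 µM in the primary screen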
MPTP inh: mitochondrial permeability transition pore inhibitors, primary screen, biochemical, isolated mouse mitochondria, absorbance | Ca2+ swelling absorbance, 30 min | inhibition, % at 10 µM | 360,000 compounds, 1.4% hits;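 active means inhibition of 50% or more, scaled per plate between neutral and stimulator controls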;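 further: 0% = DMSO wells given calcium and 100% = 1 mM EGTA wells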
GRIN3A LBD mod: binders of NR3A ligand-binding domain, primary screen, biophysical, differential scanning fluorimetry, uHTS | Glutamate receptor ionotropic, NMDA 3A (GRIN3A) ligand-binding domain | NR3A LBD differential scanning fluorimetry, Tm shift; 0% = protein alone, 100% = glycine-bound protein | AID 1259313, 2017 | 340,000 compounds, 2.5% hits | Tm shift relative to glycine control, % at 25 µM;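 active means melting temperature shift of at least 10% of the positive control shift, at one fixed dose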
Starred values were filed as active, the others as inactive; ? = inconclusive; · = no result shown.

SMILES | Beta cell apopt | SKKanGAS inh | CSC inhib | Mdm2 MdmX PPI | MPTP inh | GRIN3A LBD mod
CCN(CC(=O)NCc1cccs1)S(=O)(=O)c1ccc(F)c(F)c1F | -3.7 | 15.5 | -5.5 | -11.1 | -0.4 | 3.0
CCc1ccc(OCc2n[nH]c(=S)n2C(C)CCCC(C)C)cc1 (configuration not stated) | 10.5 | 41.8 | 118.3* | 27.7 | 3.8 | -6.8
COc1ccccc1OCCNC(=O)C1CC(=O)N(c2cccc(SC)c2)C1 (configuration not stated) | -3.4 | -0.3 | 10.0 | -2.2 | -1.2 | 16.8*
CCOC(=O)C1CCN(C(=O)CN2C(=O)c3ccccc3S2(=O)=O)CC1 | -2.7 | 5.3 | -9.9 | 22.4 | -1.0 | 18.1*
S=C(NN=C(C1CC1)C1CC1)Nc1ccccc1 | -0.3 | 9.6 | -5.6 | -17.0 | 0.2 | 11.2*
Cc1ccc(NC(=S)N/N=C/c2ccc([N+](=O)[O-])s2)cc1 | ? | 43.0 | 0.8 | -7.3 | 21.3 | 23.1*
O=C(O)/C=C/C(=O)Nc1ccc(Oc2ncnc3cc(Cl)ccc23)nc1 | -6.2 | -4.9 | -12.1 | 24.3 | · | -0.2
CCNC(=O)/C(C#N)=C/c1c(N(Cc2ccccc2)Cc2ccccc2)nc2ccccn2c1=O | 9.9 | 9.0 | -3.9 | 30.2 | -10.6 | 21.8*
COc1cc(C2C(C(C)=O)=C(O)C(=O)N2CCc2ccc(OC)c(OC)c2)ccc1O (configuration not stated) | 0.0 | -13.3 | -6.3 | -4.1 | 2.6 | 2.3
Cc1oc2c(O)c(O)ccc2c(=O)c1-c1cnn(-c2ccccc2)c1 | -2.1 | 2.2 | 54.6 | 10.9 | 3.2 | 4.0
O=C(C1CCN(c2nnc(N3CCCC3=O)s2)CC1)N1CCN(c2cccc(C(F)(F)F)c2)CC1 | 10.6 | 2.5 | 18.4 | -1.3 | -0.4 | 16.9*
COc1ccccc1Oc1cn[nH]c1-c1ccc(OCC(=O)NN)cc1O | · | 49.5* | · | -23.3 | 1.2 | -2.7
CC1=NOC(=O)/C1=C/c1ccc(O)c(Cl)c1 | · | -0.3 | · | -6.7 | 1.8 | 20.4*
COc1ccc(/C=C2\C(=O)c3ccccc3OC2c2ccccc2)cc1 (configuration not stated) | 25.4 | 13.9 | 82.0* | 37.5 | 0.7 | 1.4
COc1ccc(NC(=O)c2oc3ccccc3c2NC(=O)c2ccc(OC)c(OC)c2)c(OC)c1 | · | · | · | · | 1.3 | -1.4
CC(=O)c1cccc(NC(=O)CCN2C(=O)C3C4CCC(C4)C3C2=O)c1 (configuration not stated) | 2.1 | 0.8 | 13.2 | -4.8 | -0.1 | 0.2
CCCCS(=O)CC(CS(=O)CCCC)OC(=O)c1ccccc1 (configuration not stated) | 3.4 | 4.5 | 12.2 | 17.5 | -0.1 | -2.2
CN1CCN(c2cc(-c3cccc(C(=O)O)c3)nc3ccnn23)CC1 | · | · | · | · | -1.4 | ·
COc1ccc2nc(NC(=O)C3CC(=O)N(c4ccc5c(c4)OCCO5)C3)sc2c1 (configuration not stated) | · | · | · | 9.4 | -1.5 | 1.9
COc1cc(/C=N/n2cnc3c(sc4nc(C)cc(C)c43)c2=O)ccc1O | 4.1 | 1.8 | 10.1 | 33.4 | · | 26.3*
O=C(/C=C/c1cccc([N+](=O)[O-])c1)c1ccco1 | -2.7 | -1.7 | 7.4 | 31.3 | -0.6 | 0.1
O=C(Nc1ccc(Nc2ccccc2)cc1)c1ccc(Br)cc1 | 5.8 | -1.4 | 1.5 | 15.4 | 1.4 | 36.3*
CC(=O)N1c2ccc(S(=O)(=O)N3CCC(C(=O)N4CCN(c5cccc(C(F)(F)F)c5)CC4)CC3)cc2CC1C (configuration not stated) | 92.2* | 13.8 | 8.1 | 26.5 | -1.2 | -1.9
O=C(Nc1ccc(F)cc1)Nc1ccc2c(c1)OCO2 | 3.8 | 5.4 | 12.2 | -47.5 | 4.4 | 11.5*
Cc1ccc(NC(=O)Nn2cnnc2)cc1Cl | -4.2 | -7.8 | · | 4.4 | -0.9 | 0.1
SMILES | Beta cell apopt | SKKanGAS inh | CSC inhib | Mdm2 MdmX PPI | MPTP inh | GRIN3A LBD mod
COC(=O)C1(C(=O)OC)c2ccccc2N(S(=O)(=O)c2ccc(C)cc2)C1CC(=O)c1ccccc1 (configuration not stated) | · | · | · | · | 6.9 | ·
c1ccc(Cn2ccnc2SCc2nnc(-c3ccccc3)o2)cc1 | · | -2.6 | -14.9 | 2.8 | -1.3 | 10.5*
CN(CCCNC(=O)c1cn(C)c2ccc(S(=O)(=O)N(C)C)cc2c1=O)c1ccccc1 | 2.4 | -12.9 | 0.6 | 13.6 | -0.2 | 18.2*
CC(C)(C)c1ccc2c(c1)C(=O)c1ccccc1C2=O | 11.9 | -2.7 | 15.4 | -106.3 | 4.6 | 24.4*
Cc1cc(NC(=S)Nc2ccc(C)c(Cl)c2)n[nH]1 | 1.4 | 0.7 | 0.4 | -50.1 | -0.9 | -6.0
COc1ccc(-c2ccnc(SCC(=O)c3ccc(Br)cc3)n2)cc1 | -5.7 | 1.6 | 13.7 | 12.1 | 1.8 | 25.7*
CSc1nc2ccc(NC(=O)c3ccc(F)c(F)c3)cc2s1 | · | 4.2 | -5.1 | -129.5 | 0.1 | 28.3*
O=C(Oc1c(Cl)cc(Cl)c2cccnc12)c1cccc([N+](=O)[O-])c1 | 65.1 | 88.3* | 176.8* | 49.7 | 2.3 | -5.8
CC(C)c1cc(C(=O)Nc2cccc(C(F)(F)F)c2)no1 | -9.5 | 0.9 | -10.3 | -0.5 | -0.7 | 0.0
Cc1cc(-c2ccccc2C(=O)NC2CCCCC2)on1 | 1.0 | -8.6 | -15.4 | -15.4 | -2.5 | 0.9
CCOC(=O)c1cc(-c2ccccc2)n(CCC(=O)O)c1C | -0.9 | -0.1 | -5.1 | 17.5 | 0.2 | 1.4
COc1ccc(CN2CCc3ccc(NC(=O)c4ccncc4)cc3C2)c(F)c1 | 4.2 | 49.8* | -7.6 | 32.9 | -1.2 | 2.5
Cc1c(C)n(CCN(C)C)c2ncnc(NCc3ccccc3)c12 | -8.1 | -1.8 | -1.5 | 2.8 | 0.2 | -0.5
CCOc1ccc(NC(=O)c2c(NC(=O)CNCCN3CCOCC3)sc3c2CCC3)cc1 | · | 90.0* | -0.4 | 15.2 | -1.0 | -1.8
CC(=O)Nc1ccc(Oc2cc(NC(C)=O)cc([N+](=O)[O-])c2)cc1 | -2.9 | -1.1 | -22.3 | -16.3 | -0.1 | -3.3
COc1ccc(C(=O)Nc2nnc(C3=COCCO3)o2)cc1 | -0.3 | 26.4 | 12.3 | 7.8 | 0.5 | -1.3
Cc1ccc(C(CC(=O)N2CCCCC2)c2ccccc2)c(O)c1C (configuration not stated) | · | 11.2 | · | -18.7 | 2.0 | 13.4*
Cc1cc(C(=O)NNC(=O)CCCOc2ccccc2)c(C)o1 | 2.5 | -2.8 | -7.9 | 11.0 | -0.6 | -0.8
CCOc1ccc(/C=C(\C(=O)O)c2ccc(S(=O)(=O)N3CCCCC3)s2)cc1OC | 0.0 | · | 10.3 | 9.9 | 1.3 | 17.6*
Cc1ccc(NC(=O)CSc2nc3nc(C)c(Br)cc3[nH]2)cc1F | -0.6 | 2.3 | 9.6 | -18.8 | 33.7 | 13.9*
O=C(Nc1ccccc1C(=O)OCC(=O)c1c[nH]c2ccccc12)c1ccco1 | -0.3 | 22.8 | -20.2 | -0.3 | -17.7 | 26.1*
